Test results: PubChem BioAssay
The source made the active and inactive calls.

How the values were obtained:
[1] = biological target: Albumin (Bos taurus) (UniProt P02769); test: bovine serum albumin binders on microarray, profiling panel, artefact control for SMM control protein annotation, biochemical, small-molecule microarray, Alexa647 label, 635/667 nm fluorescence (AID 1118); conditions: BSA-A647 binding, fluorescence 635 nm, higher = more signal;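 further: score merges 667 nm emission intensity and signal-to-noise per printed compound spot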
[2] = small-molecule microarray binders of probe aXIP, primary screen, biochemical, NeuroSMM set, 635/667 nm fluorescence (AID 1119); conditions: higher = more signal, called active from +8 up or from −8 down;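 further: probe is the protein aXip251-270 applied at 1 µg/mL to compound-printed slides; binding of probe to printed compounds measured as 667 nm fluorescence plus signal to noise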
[3] = small-molecule binders of probe aNOTCH3, primary screen, biochemical, small-molecule microarray, 635/667 nm fluorescence (AID 1120); conditions: higher = more signal;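 further: probe is a biotin-tagged antibody raised against NOTCH3 rather than NOTCH3 protein; score merges spot fluorescence near 667 nm with spot signal to noise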
[4] = small-molecule binders of probe aNOTCH2, primary screen, biochemical, small-molecule microarray, 635/667 nm fluorescence (AID 1121); conditions: higher = more signal;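 further: score merges feature fluorescence read at 667 nm with its signal to noise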
[5] = biological target: Carbonic anhydrase 2 (Homo sapiens) (UniProt P00918); test: CAII small-molecule binders, profiling panel, biochemical, small-molecule microarray, Alexa647-labelled CAII (AID 1122); conditions: CAII-A647 binding fluorescence, higher = more signal
[6] = COS7 lysate on small-molecule microarray, probe aHis, 635 nm (AID 1123); conditions: COS7 cell lysate, fluorescence, higher = more signal;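 further: z-score combines 667nm fluorescence intensity with signal-to-noise per printed compound spot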
[7] = compound binding in COS7 lysate, probe aLAP1, primary screen, cell lysate, small-molecule microarray (AID 1124); conditions: probe aLAP1, fluorescence, higher = more signal;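 further: lysate comes from COS7 cells expressing LAP1 and is applied at 0.3 µg/mL; score merges spot fluorescence near 667 nm with signal-to-noise over triplicate slides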
[8] = tested on: Sam68 (KHDRBS1); test: Sam68 small-molecule binders, primary screen, biochemical, small-molecule microarray, 635 nm fluorescence (AID 1125); conditions: small-molecule microarray binding, higher = more signal;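 further: score merges 667 nm channel intensity with signal to noise over triplicate slides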
[9] = tested on: Chordin-like protein 2 (CHRDL2); test: CHRDL2 small-molecule binders, primary screen, biochemical, small-molecule microarray, 635 nm fluorescence (AID 1126); conditions: small-molecule microarray binding, fluorescence 635 nm; higher = more signal;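 further: printed compound slides probed with Chrdl2 protein at 4 µg/mL for 1 h at 4 C; score merges 667 nm emission intensity with signal to noise over three replicate slides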
[10] = biological target: Concanavalin-A (Canavalia ensiformis) (UniProt P02866); test: ConA small-molecule binders, primary screen, artefact control for SMM control protein annotation, biochemical, small-molecule microarray, Alexa647 label, 635 nm (AID 1127); conditions: ConA-A647 binding fluorescence, higher = more signal;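 further: z combines 667 nm emission intensity with signal-to-noise across three replicate slides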
Chain of Concanavalin-A (Canavalia ensiformis) (P02866 whole entry, looked up): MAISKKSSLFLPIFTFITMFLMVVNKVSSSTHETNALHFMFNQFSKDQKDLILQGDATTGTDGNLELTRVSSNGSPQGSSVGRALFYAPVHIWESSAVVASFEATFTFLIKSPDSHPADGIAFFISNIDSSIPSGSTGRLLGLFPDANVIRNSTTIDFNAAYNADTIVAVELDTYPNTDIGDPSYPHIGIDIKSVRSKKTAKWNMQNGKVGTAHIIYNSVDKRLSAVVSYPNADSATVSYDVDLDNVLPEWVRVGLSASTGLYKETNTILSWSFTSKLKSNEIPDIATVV

Chain of Albumin (Bos taurus) (P02769 whole entry, looked up): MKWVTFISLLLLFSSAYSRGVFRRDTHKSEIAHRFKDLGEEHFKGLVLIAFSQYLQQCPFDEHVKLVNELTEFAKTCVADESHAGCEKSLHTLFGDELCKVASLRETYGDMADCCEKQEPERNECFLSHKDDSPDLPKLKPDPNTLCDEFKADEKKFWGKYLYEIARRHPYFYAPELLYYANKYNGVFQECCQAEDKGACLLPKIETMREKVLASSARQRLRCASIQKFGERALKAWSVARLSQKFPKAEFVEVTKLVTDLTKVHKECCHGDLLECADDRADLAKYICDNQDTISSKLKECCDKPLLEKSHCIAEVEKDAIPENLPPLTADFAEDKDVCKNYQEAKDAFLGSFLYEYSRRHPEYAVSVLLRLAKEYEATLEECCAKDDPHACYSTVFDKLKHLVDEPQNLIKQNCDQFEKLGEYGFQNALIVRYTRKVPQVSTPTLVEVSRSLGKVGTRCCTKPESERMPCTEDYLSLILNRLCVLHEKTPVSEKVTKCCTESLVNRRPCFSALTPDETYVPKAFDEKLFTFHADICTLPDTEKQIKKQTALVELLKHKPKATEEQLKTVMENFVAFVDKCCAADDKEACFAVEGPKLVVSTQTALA

In the case of `COCCOC(=O)N1C(=O)[C@@]2(c3cc(C#CCCO)ccc31)[C@H](C(=O)Nc1nc3ccccc3s1)[C@H]1C(=O)O[C@H](c3ccccc3)[C@H](c3ccccc3)N1[C@@H]2c1ccccc1OCCO`, the composite z-score [1] was 0.623, the composite Z-score [2] was 0.0088 (inactive) and the composite z-score [3] was 0.436. It also gave a composite z-score [4] of 0.297, a composite z-score [5] of 0.542 and a composite z-score [6] of 1.22. The composite z-score [7] was 0.627, the composite z-score [8] was 1.29 and the composite z-score [9] was 0.524. For the same compound, the composite z-score [10] was 1.14.

In the case of `C=CCN1C(=O)[C@@]2(CCS(=O)(=O)c3ccccc3)N=C(c3ccc(OCCCO)cc3)O[C@H]2c2ccccc21`, the composite z-score [1] was -0.567, the composite Z-score [2] was -0.101 (inactive) and the composite z-score [3] was -0.0302. For the same compound, the composite z-score [4] was -0.0664, the composite z-score [5] was 0.277 and the composite z-score [6] was 2.53. It also gave a composite z-score [7] of 0.207, a composite z-score [8] of 0.988 and a composite z-score [9] of 0.83. For the same compound, the composite z-score [10] was 1.12.

In the case of `CCCC[C@@H]1C[C@H]1[C@@H](NC(=O)c1ccccc1)c1ccc(C(F)(F)F)cc1`, the composite z-score [1] was -0.0844, the composite Z-score [2] was -0.157 (inactive) and the composite z-score [3] was 0.0562. For the same compound, the composite z-score [4] was -0.0698, the composite z-score [5] was 0.009 and the composite z-score [6] was -0.511. It also gave a composite z-score [7] of -0.134, a composite z-score [8] of -1.5 and a composite z-score [9] of -1.15. The composite z-score [10] was -0.917.

In the case of `COC(=O)[C@@]1(Cc2ccc(OC)cc2)[C@H]2c3cc(C(=O)N(C)C)n(CCO)c3C[C@H]2CN1C(=O)c1ccccc1`, the composite z-score [1] was 0.625, the composite Z-score [2] was 0.126 (inactive) and the composite z-score [3] was -0.102. It also gave a composite z-score [4] of 0.257, a composite z-score [5] of 0.935 and a composite z-score [6] of 1.19. It also gave a composite z-score [7] of 0.971, a composite z-score [8] of -0.924 and a composite z-score [9] of -0.784. For the same compound, the composite z-score [10] was 0.001.

With `C=CC[C@]1(C(=O)NCCN2CCOCC2)N=C(c2ccc(OCCCO)cc2)O[C@H]1c1ccccc1CN=[N+]=[N-]` the composite z-score [1] was -0.91, the composite Z-score [2] was 0.363 (inactive) and the composite z-score [3] was -0.273. It also gave a composite z-score [4] of 0.0855, a composite z-score [5] of 0.724 and a composite z-score [6] of 1.41. The composite z-score [7] was 0.034, the composite z-score [8] was 0.826 and the composite z-score [9] was 1.38. For the same compound, the composite z-score [10] was -0.438.

For `COCCOC(=O)N1C(=O)[C@@]2(c3ccccc31)[C@H](C(=O)N1CCN(c3ncccn3)CC1)[C@H]1C(=O)O[C@H](c3ccccc3)[C@H](c3ccccc3)N1[C@@H]2c1ccc(O)cc1`, the composite z-score [1] was 0.303, the composite Z-score [2] was -0.197 (inactive) and the composite z-score [3] was -0.273. For the same compound, the composite z-score [4] was -0.237, the composite z-score [5] was 0.597 and the composite z-score [6] was 1.15. For the same compound, the composite z-score [7] was 0.421, the composite z-score [8] was 1.02 and the composite z-score [9] was 0.271. For the same compound, the composite z-score [10] was 1.1.

For `O=C(NCC(F)(F)F)[C@@H]1c2ccccc2C(=O)N(Cc2ccc(OC(F)(F)F)cc2)[C@H]1c1ccc(CO)cc1`, the composite z-score [1] was 0.0667, the composite Z-score [2] was -0.348 (inactive) and the composite z-score [3] was -0.0647. For the same compound, the composite z-score [4] was -0.14, the composite z-score [5] was 0.65 and the composite z-score [6] was 0.96. For the same compound, the composite z-score [7] was 0.203, the composite z-score [8] was 0.761 and the composite z-score [9] was -0.374. For the same compound, the composite z-score [10] was 0.711.

In the case of `Cc1ccccc1C(O)C1C=CC2C(=O)N(C)C(=O)C2N1N(c1ccccc1)c1ccccc1` (stereo not given), the composite z-score [1] was 0.25, the composite Z-score [2] was 0.111 (inactive) and the composite z-score [3] was 0.84. The composite z-score [4] was 0.473, the composite z-score [5] was 0.833 and the composite z-score [6] was -0.266. For the same compound, the composite z-score [7] was 0.307, the composite z-score [8] was -1.29 and the composite z-score [9] was 0.682. For the same compound, the composite z-score [10] was -0.752.

In the case of `COc1ccc([Si](C)(C)[C@@H]2[C@@H](CCO)O[C@]3(C(=O)N(Cc4ccc(N5CCCCC5=O)cc4)c4ccccc43)[C@H]2C)cc1`, the composite z-score [1] was 0.116, the composite Z-score [2] was 0.385 (inactive) and the composite z-score [3] was 0.033. For the same compound, the composite z-score [4] was -0.0515, the composite z-score [5] was 0.304 and the composite z-score [6] was 0.828. For the same compound, the composite z-score [7] was 0.503, the composite z-score [8] was 1.31 and the composite z-score [9] was 0.507. For the same compound, the composite z-score [10] was 1.12.

In the case of `CN(C)CCCNC(=O)[C@@]1(c2ccc([N+](=O)[O-])cc2)CC(=O)N(CC23CC4CC(CC(C4)C2)C3)[C@@H]1c1ccc(CO)cc1I`, the composite z-score [1] was 0.685, the composite Z-score [2] was -0.729 (inactive) and the composite z-score [3] was 0.095. It also gave a composite z-score [4] of -0.0877, a composite z-score [5] of 0.511 and a composite z-score [6] of 2.86. For the same compound, the composite z-score [7] was 0.457, the composite z-score [8] was 1.28 and the composite z-score [9] was 0.731. For the same compound, the composite z-score [10] was 1.14.

For `CCOC(=O)C1=C[C@@H](c2ccccc2)N(S(=O)(=O)c2ccc(C)cc2)[C@H]1c1ccccc1Cl`, the composite z-score [1] was 0.729, the composite Z-score [2] was 0.0277 (inactive) and the composite z-score [3] was 0.112. For the same compound, the composite z-score [4] was 0.23, the composite z-score [5] was 0.389 and the composite z-score [6] was 1.66. For the same compound, the composite z-score [7] was 0.772, the composite z-score [8] was 1.26 and the composite z-score [9] was 0.359. It also gave a composite z-score [10] of 0.752.
